In PubChem BioAssay (EPA / NIEHS):
Several values for one entry are separate records, joined by “and”; a condition that tells them apart may be missing. Identical values can stand only once. A structure can be active in one record and inactive in another. Activity calls are given as the source filed them. How the source made its calls: active means hit-call score of the fitted dose curve at least 0.9, where 1 is the maximum; inactive means score below 0.9.

Assays:
[1] = APR_HepG2_CellCycleArrest_24hr: Apredica 24-hour HepG2 Assay for Cell Cycle Arrest (AID 2282905); conditions: imaging, actives raise or lower the signal;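 further: cell cycle arrest scored as ratio of 2N to 4N nuclear DNA content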
Outline: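 Compounds at 0.39–200 uM (0.5% DMSO) for 24 h, then fixed and Hoechst 33342 stained. Cell-cycle analysis of nuclear DNA content by high-content imaging, fitted bidirectionally versus DMSO.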

[2] = APR_HepG2_NuclearSize_24hr: Apredica 24-hour HepG2 Assay for Nuclear Size (AID 2282907); conditions: high-content imaging, actives raise or lower the signal
Outline: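 HepG2 cells exposed 24 h to compounds at 0.39–200 uM (0.5% DMSO), fixed, Hoechst 33342 stained and imaged at 20x; nuclear diameter measured by automated image analysis, fitted bidirectionally against DMSO controls.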

[3] = APR_HepG2_CellLoss_24hr: Apredica 24-hour HepG2 Assay for Cell Loss (AID 2282908); conditions: high-content imaging;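 on AC50: fit in both directions so a hit may be cell loss or gain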
Outline: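 HepG2 cells exposed 24 hr to 0.39–200 uM compound in duplicate at 0.5% v/v final DMSO. Cells fixed in 3.7% formaldehyde and Hoechst 33342-stained. Cell number came from nuclear imaging at 20x. Bidirectional fit versus DMSO.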

[4] = APR_HepG2_MicrotubuleCSK_24hr: Apredica 24-hour HepG2 Assay for Microtubule CSK Stabilty (AID 2282909); conditions: HepG2 microtubule cytoskeleton imaging, actives raise or lower the signal
Outline: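 HepG2 cells were treated 24 hr with compound at 0.39–200 uM in duplicate (0.5% DMSO final), then fixed and permeabilized. Alpha-tubulin immunofluorescence was imaged by high-content microscopy, with bidirectional fitting against DMSO and taxol as positive control.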

[5] = APR_HepG2_MitoticArrest_24hr: Apredica 24-hour HepG2 Assay for Mitotic Arrest (AID 2282910); conditions: high-content imaging, actives raise or lower the signal
Outline: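 HepG2 cells, 24 h exposure at 0.39-200 uM (10 concentrations, duplicate, 0.5% DMSO). Fixed, stained for phospho-histone H3 with Hoechst; imaged by high-content microscopy, bidirectional fit versus DMSO.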

[6] = APR_HepG2_MitoMembPot_24hr: Apredica 24-hour HepG2 Assay for Mitochondrial Membrane Potential (AID 2282911); conditions: imaging, actives raise or lower the signal
Outline: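 Human hepatoma HepG2 cultures received ten compound concentrations up to 200 uM for 24 hr. Membrane-potential dye signal, captured by automated fluorescence microscopy, was scored for gain or loss against DMSO controls.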

[7] = APR_HepG2_MitoMass_24hr: Apredica 24-hour HepG2 Assay for Mitochondrial Mass (AID 2282912); conditions: high-content imaging, actives raise or lower the signal
Outline: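 HepG2 cells exposed 24 hr to 0.39–200 uM compound, 0.5% v/v DMSO, in duplicate. Stained before fixation with 250 nM MitoTracker Red CMXRos for 30 min, then imaged at 20x with Hoechst nuclei. Fitted in both directions against DMSO.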

[8] = APR_HepG2_CellCycleArrest_72hr: Apredica 72-hour HepG2 Assay for Cell Cycle Arrest (AID 2282914); conditions: high-content imaging, actives raise or lower the signal
Outline: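 Cell cycle arrest in HepG2 was scored from nuclear DNA content after 72 hr compound treatment (0.39–200 uM). Activity, either gain or loss, was fitted against the DMSO baseline.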

[9] = APR_HepG2_CellLoss_72hr: Apredica 72-hour HepG2 Assay for Cell Loss (AID 2282915); conditions: high-content imaging
Outline: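 HepG2 cells exposed 72 h to compound at 0.39–200 uM (10 concentrations, duplicate) in 0.5% DMSO. Fixed with 3.7% formaldehyde and Hoechst 33342-stained. Imaged at 20x; nuclear count gives cell number, fitted bidirectionally versus DMSO.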

[10] = APR_HepG2_P-H2AX_72hr: Apredica 72-hour HepG2 Assay for H2AX Phosphorylation (AID 2282916); conditions: imaging, actives raise or lower the signal;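 further: phospho-histone H2A.x immunostain intensity per cell marking DNA damage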
Outline: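 HepG2 cells treated 72 h at 0.39–200 uM, 0.5% DMSO final, duplicates. Formaldehyde-fixed, Triton-permeabilised, immunostained for phospho-H2A.x with Hoechst; fluorescence imaged at 20x, bidirectional fit versus DMSO.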

[11] = APR_HepG2_MitoMembPot_72hr: Apredica 72-hour HepG2 Assay for Mitochondrial Membrane Potential (AID 2282917); conditions: imaging, actives raise or lower the signal
Outline: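 HepG2 cells dosed 72 hr with compound at 0.39–200 uM in duplicate, 0.5% v/v DMSO final. Mitochondria stained with 250 nM MitoTracker Red CMXRos for 30 min before formaldehyde fixation, imaged by high-content fluorescence; bidirectional fit versus DMSO.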

[12] = APR_HepG2_MitoticArrest_72hr: Apredica 72-hour HepG2 Assay for Mitotic Arrest (AID 2282918); conditions: high-content imaging, actives raise or lower the signal
Outline: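 Mitotic arrest in HepG2 is scored from phospho-histone H3 staining after 72 hr dosing across 0.39–200 uM, with DMSO at 0.5% v/v. Nuclei are identified by Hoechst 33342 and fluorescence intensity is quantified per cell.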

[13] = APR_HepG2_MicrotubuleCSK_72hr: Apredica 72-hour HepG2 Assay for Microtubule CSK Stabilty (AID 2282919); conditions: HepG2 microtubule cytoskeleton, high-content imaging, actives raise or lower the signal
Outline: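 HepG2 cells were exposed 72 hr to compound at 0.39–200 uM in duplicate (0.5% DMSO final), then fixed and permeabilized. Alpha-tubulin immunofluorescence was imaged by high-content microscopy, with bidirectional fitting against DMSO and taxol as positive control.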

[14] = APR_HepG2_P-H2AX_24hr: Apredica 24-hour HepG2 Assay for H2AX Phosphorylation (AID 2282920); conditions: high-content imaging, actives raise or lower the signal
Outline: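 Signal comes from a FITC-labeled secondary detecting phospho-histone H2A.x in fixed HepG2 cells, quantified by automated imaging at 20x. Dosing ran 24 hr across 0.39–200 uM with 0.5% v/v DMSO.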

[15] = APR_HepG2_StressKinase_72hr: Apredica 72-hour HepG2 Assay for Stress Kinase (AID 2282921); conditions: HepG2 stress kinase (phospho-c-Jun) imaging, actives raise or lower the signal
Outline: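 HepG2 cells treated 72 hr with 0.39–200 uM compound, 0.5% v/v DMSO, duplicate wells. After formaldehyde fixation and Triton permeabilization, stained with anti-phospho-c-Jun (1:500) and Cy3 secondary, imaged at 20x. Fitted in both directions against DMSO.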

[16] = APR_HepG2_StressKinase_24hr: Apredica 24-hour HepG2 Assay for Stress Kinase (AID 2282922); conditions: HepG2 stress kinase (phospho-c-Jun) imaging, actives raise or lower the signal
Outline: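 HepG2 cells exposed 24 h to 0.39–200 uM compound in duplicate (0.5% v/v DMSO final). Cells fixed in 3.7% formaldehyde, permeabilized and immunostained for phospho-c-Jun; read by high-content fluorescence imaging, fitted bidirectionally against DMSO.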

[17] = APR_HepG2_MitoMass_72hr: Apredica 72-hour HepG2 Assay for Mitochondrial Mass (AID 2282924); conditions: high-content imaging, actives raise or lower the signal;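 further: MitoTracker Red CMXRos stain intensity per cell imaged as mitochondrial mass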
Outline: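 HepG2 cells dosed 72 hr at 0.39–200 uM (0.5% DMSO), in duplicate. MitoTracker Red CMXRos 250 nM loaded 30 min before formaldehyde fixation; high-content fluorescence imaging, bidirectional fit versus DMSO.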

[18] = APR_HepG2_p53Act_72hr: Apredica 72-hour HepG2 Assay for p53 Activation (AID 2282923); conditions: high-content imaging, actives raise or lower the signal;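 further: average cellular p53 protein immunofluorescence intensity in HepG2 cells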
Outline: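 HepG2 cells exposed 72 h to 0.39–200 uM in 0.5% DMSO, duplicates. Fixed, permeabilized cells immunostained for p53 (Cy5) with Hoechst; imaged at 20x, fluorescence analyzed bidirectionally against DMSO.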

[19] = APR_HepG2_StressKinase_1hr: Apredica 1-hour HepG2 Assay for Stress Kinase (AID 2282906); conditions: HepG2 stress kinase (phospho-c-Jun) imaging, actives raise or lower the signal
Outline: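 HepG2 cells dosed 0.39-200 uM (0.5% DMSO) for 1 h, then formaldehyde-fixed. Stress kinase read by phospho-c-Jun immunofluorescence using high-content imaging; bidirectional fit vs DMSO.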

Measured: AC50

CNC(=O)/C=C(\C)OP(=O)(OC)OC
not listed: [18] | [19]
inactive: all other assays above

O=C(O)CCCOc1ccc(Cl)cc1Cl
not listed: [11] | [19]
inactive: all other assays above

CC(C)OC(=O)Nc1cccc(Cl)c1
not listed: [11]
inactive: all other assays above

Oc1cc(Cl)ccc1Oc1ccc(Cl)cc1Cl
inactive: [1] | [2] | [4] | [6] | [7] | [8] | [10] | [12] | [13] | [14] | [15] | [16] | [18] | [17]
active: [1] 9.18 µM and 20.4 µM | [2] 63.9 µM | [3] 90.7 µM and 70.9 µM and 12.8 µM | [4] 98.5 µM and 33.3 µM | [6] 97.9 µM and 4.39 µM | [7] 177 µM and 59 µM | [8] 18.9 µM and 11.6 µM | [9] 35.3 µM and 26.9 µM and 67 µM | [10] 24.4 µM and 34.3 µM | [12] 27.9 µM | [13] 98.6 µM and 71.5 µM | [14] 27.9 µM and 45.5 µM | [15] 49.2 µM | [18] 14.9 µM and 16.3 µM | [17] 170 µM

O=C(NC(=O)c1c(F)cccc1F)Nc1ccc(OC(F)(F)C(F)OC(F)(F)F)c(Cl)c1 (stereo not given)
not listed: [11] | [18]
inactive: all other assays above

CC1(C)C(C=C(Cl)Cl)C1C(=O)OC(C#N)c1ccc(F)c(Oc2ccccc2)c1 (stereo not given)
not listed: [11] | [19]
inactive: all other assays above
